From PubChem BioAssay
KB-3-1 cytotox – qHTS assay for MDR1-selective chemotherapeutics: Primary screen using the parental adenocarcinoma cell KB-3-1; Potency, µM (highest dose often 46.1 µM), most hits filed as cytotoxic; KB-3-1 viability, CellTiter-Glo ATP luminescence, 72 h; hit rate 1.4% among 400,000; note: nearly all actives have a fitted effect of over 60% in size
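Using CellTiter-Glo luminescence, growth of non-resistant KB-3-1 adenocarcinoma cells is assessed 72 h after pin-tool compound addition at 37 °C. Normalized responses across the concentration series yield fitted curves.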
KB-V1 cytotox – qHTS assay for MDR1-selective chemotherapeutics: Primary screen using the drug-selected MDR subline cells KB-V1; hit rate 3.4% among 400,000; KB-V1 MDR cells viability, CellTiter-Glo, 72 h; Potency, µM (highest dose often 46.1 µM), actives largely listed as cytotoxic; note: nearly all actives have a fitted effect of over 60% in size
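Following 72 h at 37 degrees C with compound, KB-V1 cell viability was read by CellTiter-Glo luminescence, medium being phenol-red-free DMEM plus 10% FBS; concentration-response parameters came from normalized, curve-fitted qHTS data.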
HT1080 IDH1KD tx – qHTS for induction of synthetic lethality in tumor cells producing 2HG: qHTS for the HT-1080-IDH1KD cell line; AID 686971, 2013; HT-1080 IDH1 knockdown viability, ATP luminescence, 48 h; Potency, µM (doses to about 46.1 µM), for inactives: at the highest dose activity, negative = toxicity, usual class: cytotoxic; hit rate 2% among 360,000;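 note: 0% = DMSO wells and -100% = cell-free medium wells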
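Knockdown cells (IDH1KD HT-1080) received compounds 2 h after plating at 750 cells/well and were kept 48 h at 37 °C in 5% FBS RPMI. A CellTiter-Glo luminescence read gave % activity for curve fitting.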
HT1080NT lethal – qHTS for induction of synthetic lethality in tumor cells producing 2HG: qHTS for the HT-1080-NT fibrosarcoma cell line; HT-1080-NT fibrosarcoma viability, CellTiter-Glo ATP luminescence, 48 h; Potency, µM (top dose mostly 46.1 µM), without a hit: top-dose activity, negative = less viability, usual class: cytotoxic; hit rate 1.6% among 360,000; AID 686970, 2013;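 note: NT is the 2HG producing partner of a matched IDH1 knockdown line; 0% = DMSO-treated cells and -100% = media-only wells without cells; nearly all actives have a fitted effect of over 55% in size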
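HT-1080-NT; 750 cells/well; 5% FBS RPMI; 48 h compound, 37 degrees C; CellTiter-Glo luminescence; curve fitting and curve-class assignment.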
Numbers without * were called inactive; i = inactive; ? = inconclusive; / = no result shown. The list is not random: actives were taken first. Their share in the collection is about 5.7%. Calls come from the whole dose curve; as a rule, active = well fitted curve in the direction sought with a large enough effect; inconclusive = small, poorly fitted or top-dose-only effect, or another doubt; inactive = no such curve, though single readings can be large; an effect the other way counts as inactive or inconclusive. Unless noted, % is set by controls: 0 for no effect and ±100 for the full control effect; potency is the fitted concentration of half-maximal effect.

SMILES	KB-3-1 cytotox	KB-V1 cytotox	HT1080 IDH1KD tx	HT1080NT lethal
CCCCSCCCNC(=O)c1cn(C)c2ccc(S(=O)(=O)N3CCCCCC3)cc2c1=O	?	i	/	/
CCOc1cc(/C=N/NC(=O)c2cccnc2)ccc1O	i	?	-0.1%	-0.8%
N=C1/C(=C/c2cccn2CCOc2ccccc2)C(=O)N=C2SC=C(c3ccccc3)N12	?	3.66µM*	?	-28.2%
Cc1ccc(NC(=O)c2ccc(Cl)cc2[N+](=O)[O-])nc1	5.8µM*	?	4.61µM*	5.8µM*
Cc1cccc(-c2ccc3[nH]c4c(c3c2)CCN2C[C@@H]([C@H](C)O)[C@@H](N(C)C(=O)Nc3ccc(F)cc3)C[C@@H]42)c1	?	i	?	20.6µM*
CC(=O)Oc1ccc(Cn2c(C)c(C(=O)NCc3cccc(C(F)(F)F)c3)sc2=O)cc1	23.1µM*	14.6µM*	?	?
O=C(N/N=C/c1ccc(O)cc1)c1[nH]c2ccc(Br)cc2c1-c1ccccc1	7.31µM*	i	4.11µM*	4.61µM*
COC(=O)C1(C(=O)OC)C2CCCCC2N(S(=O)(=O)c2ccc(C)cc2)[C@@H]1CC(C)=O (stereo partly specified)	i	?	-2.3%	-3.2%
S=C1SCN(Cc2ccco2)CN1Cc1ccco1	i	i	13µM*	?
COc1ccc(-c2n[nH]c(C)c2-c2cscn2)c(O)c1	i	i	-2.1%	2.3%
O=C(CCN1C(=O)C2C3C=CC(C4CC34)C2C1=O)Oc1cccc2cccnc12 (stereo unspecified)	i	i	1.26µM*	2µM*
CCc1nn2c(=O)cc(COC(=O)c3ccc(SC)cc3OC)nc2s1	i	10.3µM*	14.3%	10.5%
O=C(N/N=C/c1ccc(O)cc1O)c1ccc(NC(=O)C2CCCCC2)cc1	?	i	9.2µM*	?
CC(=O)OCC1(C)CN(c2ccccc2)NC1=O (stereo unspecified)	i	i	23.1µM*	?
Cc1cc(F)ccc1C(O)c1ncc(-c2ccccc2F)[nH]1 (stereo unspecified)	i	i	-10.7%	-10.4%
O=C(Nc1ncn[nH]1)c1ccc(Cl)c(S(=O)(=O)N2CCCCCC2)c1	i	20.6µM*	4.4%	-5.4%
CCOc1ccccc1N(CC(=O)NC(C)(C)C)C(=O)c1ccc(CN2CCOCC2)o1	i	14.6µM*	-1.9%	-0.7%
C=C1C(=O)O[C@H]2C[C@H]1[C@@H](OC(C)=O)C/C(C)=C/CC/C(C)=C\CC[C@]2(C)O	i	i	16.4µM*	13µM*
CCOc1ccc(-n2c(SCc3ccccc3)nc3c([nH]c4ccccc43)c2=O)cc1	i	i	/	/
CCN(CC)CCn1c(=N)n(CC(=O)c2ccc(Br)s2)c2ccccc21	?	?	23.1µM*	23.1µM*
COC(=O)[C@]12CCCCC=C1N(Cc1cccc3ccccc13)C(=O)[C@H](CC(=O)NCc1cccc3ccccc13)C2	i	i	-15.5%	-14.0%
CCC(=O)Nc1ccc(N2CCN(C(=O)c3cccs3)CC2)cc1	i	i	1.3%	-1.3%
CC(C)=N/N=c1\scc(C)n1Cc1ccco1	i	i	1.4%	1.9%
COc1ccccc1N1CCN(C(=O)c2ccc3[nH]c(C)c(C)c3c2)CC1	1.64µM*	4.61µM*	1.3µM*	1.46µM*
O=C1CCSC2(C(=O)N(Cc3ccc(F)cc3)c3ccccc32)N1c1ccc(F)c(F)c1 (stereo unspecified)	i	i	/	/
SMILES	KB-3-1 cytotox	KB-V1 cytotox	HT1080 IDH1KD tx	HT1080NT lethal
O=C(c1ccc(Cl)cc1)c1oc2ccccc2c1CS(=O)(=O)c1ccccc1	i	6.51µM*	1.7%	13.9%
CCOC(=O)c1cc(-c2ccc(C)cc2)n(CCC(=O)NCc2ccccc2)c1C	i	i	/	/
Cc1cccc(OCC(=O)Nc2ccc(N3CCN(C(=O)c4ccco4)CC3)cc2)c1C	i	i	-12.1%	-23.8%
COc1cc(C2CC(=O)N(c3ccc(C)cc3)C(=O)C2)cc(OC)c1OC	4.61µM*	4.61µM*	?	3.26µM*
C=CCOc1ccc(C(=O)Nc2ccccc2C(=O)NCc2cccnc2)cc1	5.17µM*	3.66µM*	23.1µM*	20.6µM*
Cc1cccc(N2C(=O)N(Cc3ccc(C(C)(C)C)cc3)c3ccccc3S2(=O)=O)c1	i	?	/	/
Cc1ccc(S(=O)(=O)Nc2cc3c(cc2N2CCOCC2)n(C)c(=O)n3C)c(C)c1	i	i	/	/
CC1(C)c2[nH]c3ccccc3c2C[C@@H]2C(=O)N(Cc3ccccc3Cl)C(=O)N21	i	?	/	/
CCCCCNc1nc2sc3c(c2c(=O)n1-c1cccc(Cl)c1)CCN(C)C3	?	i	?	14.6µM*
